Molecules are shown by their SMILES. Out of some 69,000 compounds screened, about 8,600 (12%) showed an effect of 50% or more. What follows is part of a selection rich in strong results, with near analogues and random picks from the rest.

This passage reports INHIBITION results from ChEMBL document CHEMBL4513216, “Probing the Open Global Health Chemical Diversity Library for Multistage-Active Starting Points for Next-Generation Antimalarials” (ACS Infect Dis, 2020).

The subject of this test is Plasmodium berghei. Description: Screen against P. berghei liver stage (PbLuc), transformed with Luciferase, at 10uM. The test is classed as functional, HepG2. Particulars: tested at 10 uM.
On to `O=C(c1cccnc1)N1C[C@H]2CC[C@@H](C1)N(Cc1cccc(Cl)c1F)C2`, for which the INHIBITION is listed as -48.4%.

Consider `CCOCc1cnc2n1CCN(Cc1cccs1)C2C` (centres undefined), for which the INHIBITION turned out to be -10.5%.

For the compound `CCn1nc(C)c2nc(C(C)C)nc(NCCCn3cccn3)c21`, the INHIBITION was 50.7%.

Take `Brc1ccc2[nH]c3c(c2c1)CCCC3c1nn[nH]n1` (centres undefined): the INHIBITION came to 0.0996%. Turning to `CCn1ccnc1CN1CCN(CCc2ccccn2)CC1C` (centres undefined), the INHIBITION is listed as 13.8%. The value for `CN1CCOC(C)(C(=O)Nc2nc(C(C)(C)C)cs2)C1` (centres undefined) was 7.5%; that for `O=C(c1ccccn1)N1CCCN(Cc2nnc(C3CC3)o2)CC1` was -57.4%. `Cc1nc(-c2ccsc2)ccc1C(=O)NCCN1CCOCC1`: the INHIBITION is 48.1%. With `COc1ccc(CN(C)Cc2c(C)noc2C)c(Br)c1OC`, the INHIBITION was 26.8%.

As to `CCC(C)c1ccc(NC(=O)C2CCN(C(=O)COC)CC2)cc1` (centres undefined), the INHIBITION is given as 16.6%.

In the case of `CNC(=O)c1cc2c(nc1N(C)C)CCN(S(=O)(=O)CC(C)C)CC2`, the INHIBITION is -22.8%. `Cc1cccc2c1nc1n2[C@@H](CNC(=O)NC(C)C)COC1`: the INHIBITION is reported as 11.6%.

Regarding `CN1CC(C(=O)NCc2cccnc2OCC(F)(F)F)CC1=O` (centres undefined), the INHIBITION is given as 44.9%. `Cc1ccccc1CN1CCC2(COCc3cnc(N(C)C)nc32)C1` (centres undefined): the INHIBITION was 21.8%. For the compound `CCS(=O)(=O)NC[C@]12COC[C@H]1CN(Cc1ccncc1)C2`, the INHIBITION stood at 53.9%. For `CNc1nc(C2CCCN(C(=O)CNC(C)=O)C2)nc2c1CN(C)CC2` (centres undefined), the INHIBITION is recorded as 42.4%. The value for `O=C(c1ccsc1)N1CCC(Nc2cccnn2)CC1` was -85%.

In the case of `O=C(CCc1c(F)cccc1F)N1CCCCC1Cn1cccn1` (centres undefined), the INHIBITION is 15.6%. For `CNc1nc(C)c(C(=O)N2C[C@@H](C(=O)O)[C@H](C3CC3)C2)s1` the value was 83.8%. For `Cc1ccc(-c2nc(CNCC3CN(C)CCO3)co2)c(C)c1` (centres undefined) the value was 7.12%; for `CCOCCCn1c(NC(=O)c2cnc(C)cn2)nc2ccccc21`, -96.9%; for `COc1cc(CNCC(O)c2ccc(F)c(F)c2)cc2c1OCO2` (centres undefined), 24%. The value for `NC(=O)C1CCN(C(=O)CCCc2nnc(-c3ccccc3)o2)C1` (centres undefined) was 14.4%; that for `COc1ccccc1-n1cc(CN2CCN(C)[C@@H]3CS(=O)(=O)C[C@@H]32)cn1` was 50.1%.

With `COC(=O)c1cccn1C1CCN(CC(=O)NC2CCCCC2)CC1`, the INHIBITION amounted to 43.7%. `Cc1nc(C(=O)N2CCOCC2)cc(N2CCC(C(N)=O)CC2)n1`: the INHIBITION stood at 56.1%. In the case of `O=C(NCC1CCCCO1)c1cc(Cn2cnc3ccccc32)[nH]n1` (centres undefined), the INHIBITION came out at 31.4%. In the case of `COCCN1CCC(CNC(=O)C2(c3cccc(C)c3)CC2)C1` (centres undefined), the INHIBITION worked out at 11.4%. Turning to `CCc1ccc(CN(CCCn2ccnc2)Cc2ccc(C)s2)o1`, the INHIBITION worked out at 52.3%. `O=C(NCc1ccccc1CN1CCC(O)CC1)Nc1ccccn1`: the INHIBITION is recorded as 52%. For the compound `CC(CCCC(C)(C)O)Nc1ccc(-c2nccn2C)nn1` (centres undefined), the INHIBITION amounted to 60.4%. On to `COC(=O)NCc1cc2n(n1)CCCN(C(C)=O)C2`, for which the INHIBITION was found to be 9.3%. As to `O=C(N[C@@H]1c2ccccc2C[C@@H]1O)C1CCN(Cc2ccco2)CC1`, the INHIBITION worked out at 48.4%. The value for `COc1cc(CN2CC[C@@]3(CCCO3)[C@@H](O)C2)ccc1F` was 44.9%; that for `CN(C)S(=O)(=O)N1CCC2(COCc3cnc(-c4cccnc4)nc32)C1` (centres undefined) was 59.3%. For the compound `O=C(Cn1nnn(-c2cccs2)c1=O)N(CC1CCOC1)C1CC1` (centres undefined), the INHIBITION is listed as 51.7%.

Consider `COC(=O)[C@H]1C[C@@H](O)CCN1S(=O)(=O)c1cc(Cl)ccc1OC`, for which the INHIBITION is on record as -16.9%. For `CCN1CCN(c2ccc(C(=O)NCCn3ccnc3)cc2F)CC1` the value was 38.8%. The value for `COCc1ccccc1NC(=O)CCNC(=O)c1ccoc1` was -77.9%; that for `COc1ccccc1OCC(=O)N1C[C@@H]2CN(C)CCO[C@@H]2C1` was 55.6%; that for `Clc1snnc1CN1CCCC1Cn1cncn1` (centres undefined) was -11.4%.

On to `Fc1ccc(-c2nnc(CN3CCCC(Cn4cncn4)C3)o2)cc1` (centres undefined), for which the INHIBITION was determined as -105%. For `Cc1ncc(C(=O)N2CCOC(C(=O)N3CCCCCC3)C2)c(C)n1` (centres undefined) the value was 35.1%; for `Cc1nn(C)c(C)c1CCC(=O)N1CCCC(n2cncn2)C1` (centres undefined), 27.6%; for `CCOc1ncccc1CNC(=O)c1cccc(C)n1`, 38.25%. On to `CN(C)C(C(=O)NCC1(O)CCCCC1)c1c(F)cccc1F` (centres undefined), for which the INHIBITION worked out at -21.2%.

With `Cc1cccc(-n2cnnc2CCCN2CCOCC2)c1`, the INHIBITION is 34.4%. Regarding `Cc1csc(NC(=O)[C@@H]2C[C@H]3[C@H](CCN3S(C)(=O)=O)O2)n1`, the INHIBITION is recorded as 61.3%. The value for `O=C(O)CN1CCC(c2ccccc2)CC1` was 1.03%; that for `Cn1ccnc1-c1ccc(NC[C@H]2CCc3ccccc3O2)nn1` was 60%. Consider `CCC[C@H]1CN(Cc2ccc3c(c2)OCCO3)C[C@@H]1NC(=O)COC`, for which the INHIBITION is reported as 37.6%.

With `Cn1nc(CN2CCCC2)c2c1CN(C(=O)Nc1cccc(F)c1)CC2`, the INHIBITION was 20.1%.

`O=c1cc(Cn2cncn2)nc2n1CCCN(Cc1ccc(F)cc1)C2`: the INHIBITION was found to be 22.5%. As to `CCc1nnc2n1CCN(Cc1nc3c(F)cccc3[nH]1)C2`, the INHIBITION worked out at 58.1%. Turning to `CNC(=O)C(C)(C)NC(=O)c1cc(COc2ccccc2OC)[nH]n1`, the INHIBITION came out at 63.7%. With `Cc1ccc(CN2C[C@@H]3C[C@H](C(=O)NCC4CC4)N(C)[C@@H]3C2)o1`, the INHIBITION was determined as 16.1%.

Take `CC(=O)N1CCC2(CCN(Cc3ccccn3)C2=O)C1` (centres undefined): the INHIBITION is -20.1%.

With `COc1cccc(CN2CCC(Cc3cnc(CN(C)C)cn3)CC2)c1`, the INHIBITION is 25.8%. The value for `O=C(c1c(F)cccc1F)N1CCOCC1` was 30.45%; that for `C[C@@H]1CN(C(=O)c2cccn2C)C[C@]12CCN(c1ccsc1)C2=O` was 8.93%. For the compound `Clc1cncc(NCc2cccc(OCCN3CCOCC3)c2)n1`, the INHIBITION is recorded as 58.5%. For `Cc1c2ncn(CC(=O)c3ccccc3)c(=O)c2nn1C` the value was 14.9%.

For `O=c1ccc2c(n1Cc1cccnc1)CCC(NCc1cccnc1)C2` (centres undefined), the INHIBITION is listed as -2.03%. Take `CCN(C(=O)CCCOc1ccccc1F)c1ccncc1`: the INHIBITION is given as -26.8%. With `O=C(Nc1ccccn1)c1nc(N2CCCC2)ncc1Cl`, the INHIBITION is listed as -4.48%. For `CN(CC(=O)N(CCC#N)c1ccccc1)C1CCc2ccccc21` (centres undefined) the value was 28.9%; for `CCn1c(C2CCCNC2)nn(Cc2ccc(C(=O)NC)o2)c1=O` (centres undefined), 38.5%. In the case of `CC(C)c1cc(CN2CCNCC2)no1`, the INHIBITION worked out at 30.8%. For `CC(C)(C)OC(=O)N1CCCc2ccc(NCc3ccon3)cc21` the value was 55.4%; for `CC(C)CN1CCn2nc(CNc3ncnc4[nH]ccc34)cc2C1`, -2.39%; for `c1cc(CN2CCCn3cnc(COCC4CC4)c3C2)ccn1`, 18.5%.

`CC(Oc1ccc2c(c1)OCO2)C(=O)N1CCC(N2CCOCC2)CC1` (centres undefined): the INHIBITION worked out at 63%. On to `CCOCC1CN(Cc2ccncc2)Cc2nn(C)cc21` (centres undefined), for which the INHIBITION is 29.9%. For `COCCN1CCC2(CCN(Cc3cccs3)CC2)C1=O`, the INHIBITION is reported as -3.12%. For `CCNC(=O)N1CCc2ccc(NC(=O)NCC3CC3)cc21` the value was 10.7%. The value for `N#Cc1ccsc1N1CCC(Sc2ncc[nH]2)C1=O` (centres undefined) was 27.6%; that for `CCN1CCC(NC(=O)CNC(C)Cn2cccn2)CC1` (centres undefined) was 88.6%; that for `CC(C)N1CCO[C@H]2CN(Cc3cc[nH]n3)C[C@H]21` was 29.4%.

`CCN(Cc1ccc2c(c1)OCO2)C(=O)Cn1cccnc1=O`: the INHIBITION was 37.9%. Turning to `O=C1COC2(CCN(C(=O)c3ccco3)CC2)CN1Cc1ccccn1`, the INHIBITION worked out at 28.2%. With `COc1ccccc1-c1nc(C(=O)N(C)C)n2ccncc12`, the INHIBITION is on record as 30.8%. The value for `CCOCC1CN(Cc2cnn(C)c2)Cc2nn(CC3CC3)cc21` (centres undefined) was 67.2%; that for `COc1cccc2c(=O)n(Cc3cccnc3)cnc12` was -20%; that for `O=C(CCn1nc(-c2cccs2)oc1=O)Nc1cccc(F)c1` was 31.9%.

As to `c1ccc(Cc2noc(-c3ccc(NCC4CCCCO4)nc3)n2)cc1` (centres undefined), the INHIBITION is given as 26%. Take `CCN(Cc1nonc1C)C(=O)Cn1nc(C(F)(F)F)cc1C`: the INHIBITION worked out at 44.35%. Turning to `COc1ccc(N2CCCC3(C2)CN(c2cccnc2)CCO3)cc1` (centres undefined), the INHIBITION stood at 8.85%. On to `COc1c(CNC2CCCOc3ccccc32)c(C(C)C)nn1C` (centres undefined), for which the INHIBITION is listed as 15.3%. For `Cc1cc(C)n(C2CCCN(C(=O)CCNc3ncccn3)C2)n1` (centres undefined) the value was 41.5%; for `CNC(=O)CN(C(=O)c1ccccc1)[C@H]1C[C@H]2CCOC[C@H]2C1`, 8.61%. The value for `O=C(c1ccco1)N1CC[C@@H]2O[C@@H](COCC3CCOCC3)CC[C@@H]21` was 68.9%; that for `COc1ccccc1C(=O)Nc1c(F)c(C(=O)NCCC(C)C)nn1C` was 57%. Consider `Cc1ccoc1C(=O)N1CC[C@H]2[C@@H]1CCC(=O)N2c1cccnc1`, for which the INHIBITION is -7.38%. The value for `O=C1CCC(C(=O)Nc2ccc(=O)n(Cc3ccc(Cl)c(Cl)c3)c2)N1` (centres undefined) was -20.5%; that for `OCCC1CN(c2ncnc3[nH]cnc23)CCN1Cc1ccccc1` (centres undefined) was 62.4%. For `CCc1ccc(C(=O)N2CCCC2c2c(C)nn(C)c2OC)o1` (centres undefined) the value was -11.2%; for `CCC(=O)N1CCC2(CC1)C(c1cccnc1)CC(=O)N2CCOC` (centres undefined), 59.3%. On to `CC(C)CC(=O)N1C[C@H]2CCCN(S(=O)(=O)c3ccc(Cl)s3)[C@H]2C1`, for which the INHIBITION is recorded as -29.9%.

With `c1cncc(CNC2CCc3ncnn3C2)c1` (centres undefined), the INHIBITION is recorded as 33.3%. `CC(CO)CN(Cc1ccccc1)Cc1c[nH]cn1` (centres undefined): the INHIBITION is 9.55%. For `CC(NS(C)(=O)=O)C(=O)N(C)Cc1csc(-c2cccs2)n1` (centres undefined), the INHIBITION amounted to -102%. With `CC(OCC(F)(F)F)C(=O)N1CCCC1` (centres undefined), the INHIBITION was -1.37%. In the case of `Cc1nc(CN2C(=O)CCC23CCN(Cc2ccoc2)CC3)cs1`, the INHIBITION worked out at -30%. The value for `CCc1c(C)nc2n(c1=O)CC(C(=O)Nc1ncccc1C)CS2` (centres undefined) was -0.621%; that for `O=C(c1ccccn1)N1CCC2(CNS(=O)(=O)c3cnccc3O2)C1` (centres undefined) was 17.6%. The value for `CN(C)[C@@H]1CO[C@H](CNC(=O)c2cccs2)[C@H]1O` was 44.1%; that for `Cc1ccc(NC(=O)CNC(C)CN2CCOCC2)c(F)c1` (centres undefined) was 41.5%.

Regarding `CC1CCCCN1S(=O)(=O)NCCNC(=O)c1ncccc1O` (centres undefined), the INHIBITION is -27.3%. With `O=C(NCC1CC1)C1CSCN1S(=O)(=O)c1cc(F)cc(F)c1` (centres undefined), the INHIBITION is given as 27.7%.
